# Reference: PubChem BioAssay (Tox21)
# Where “and” joins values, the source holds several entries; their conditions need not be identical. Equal values may be shown once. Records with an inconclusive call do not appear. A call without a number means that no potency is given here. More than one record can exist for a structure, and the calls need not agree. Calls of active or inactive are those of the source. Unless noted, calls follow the shape of the dose curve; as a rule, active = well fitted curve in the direction sought with a large enough effect in the repeat runs; inconclusive = weak or mixed curves; inactive = no such curve, though single readings can be large; an effect the other way counts as inactive or inconclusive.
# Assays:
# [1] = qHTS assay to identify small molecule antagonists of the thyroid receptor (TR) signaling pathway - cell viability counter screen (AID 743064); also: nearly all actives have a fitted effect of over 50% in size; also: potency is read from the fitted curve at half-maximal effect
# Procedure, shortened: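 Same-well viability check: GH3.TRE-Luc cells stimulated with 1 nM T3 alongside test compound for 23.5 h, followed by CellTiter-Fluor fluorescence.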
# [2] = qHTS assay to identify small molecule antagonists of the thyroid receptor (TR) signaling pathway (AID 743065); also: nearly all actives have a fitted effect of over 55% in size; also: potency is read from the fitted curve at half-maximal effect
# Procedure, shortened: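 GH3.TRE-Luc rat pituitary cells carrying two TR response elements driving luciferase were plated for 4 h, given compound plus 1 nM T3 (final), and incubated 23.5 h at 37 C. ONE-Glo luminescence measured reporter inhibition; CellTiter-Fluor fluorescence tracked cytotoxicity.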
# [3] = system: thyroid hormone receptor (rat, GH3 cells); assay: qHTS assay to identify small molecule agonists of the thyroid receptor (TR) signaling pathway (AID 743066; calls by dose curve; also: potency is read from the fitted curve at half-maximal effect)
# [4] = molecular target: Estrogen receptor (Homo sapiens) (UniProt P03372); assay: qHTS assay to identify small molecule antagonists of the estrogen receptor alpha (ER-alpha) signaling pathway (AID 743069; active = well fitted curve in the direction sought with a large enough effect in the signal ratio in the repeat runs, not every such curve was filed as active; the % refers to the signal ratio)
# Estrogen receptor (Homo sapiens), sequence (P03372 whole entry, looked up): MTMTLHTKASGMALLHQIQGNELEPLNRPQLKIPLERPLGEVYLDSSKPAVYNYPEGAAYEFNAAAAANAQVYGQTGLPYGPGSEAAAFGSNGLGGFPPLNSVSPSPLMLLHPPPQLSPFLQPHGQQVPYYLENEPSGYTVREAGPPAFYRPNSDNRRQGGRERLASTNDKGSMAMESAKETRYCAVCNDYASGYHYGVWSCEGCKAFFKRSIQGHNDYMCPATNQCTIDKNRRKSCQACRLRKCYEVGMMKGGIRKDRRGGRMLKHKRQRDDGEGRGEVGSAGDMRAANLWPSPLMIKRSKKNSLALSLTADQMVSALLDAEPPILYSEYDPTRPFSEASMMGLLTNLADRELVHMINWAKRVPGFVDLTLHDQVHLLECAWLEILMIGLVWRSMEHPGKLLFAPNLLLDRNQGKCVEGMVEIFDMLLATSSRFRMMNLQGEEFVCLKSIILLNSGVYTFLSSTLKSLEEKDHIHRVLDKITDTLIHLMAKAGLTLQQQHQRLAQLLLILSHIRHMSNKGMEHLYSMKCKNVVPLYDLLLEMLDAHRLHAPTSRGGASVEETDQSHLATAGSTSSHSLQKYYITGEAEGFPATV
# Procedure, shortened: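 Screening used a UAS-driven beta-lactamase reporter integrated into HEK293 cells expressing ER-alpha, stimulated with 17beta-estradiol alongside test compounds over 18 hr at 37C; signal came from LiveBLAzer B/G FRET fluorescence.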
# [5] = qHTS assay to identify small molecule antagonists of the estrogen receptor alpha (ER-alpha) signaling pathway - cell viability counter screen (AID 743074; calls by dose curve; also: nearly all actives have a fitted effect of over 45% in size)
# [6] = molecular target: Estrogen receptor (Homo sapiens) (UniProt P03372); assay: qHTS assay to identify small molecule agonists of the estrogen receptor alpha (ER-alpha) signaling pathway (AID 743075; calls by dose curve)
# [7] = molecular target: Estrogen receptor (Homo sapiens) (UniProt P03372); assay: qHTS assay to identify small molecule agonists of the estrogen receptor alpha (ER-alpha) signaling pathway using the BG1 cell line (AID 743079); also: nearly all actives have a fitted effect of over 20% in size; also: potency is read from the fitted curve at half-maximal effect
# [8] = qHTS assay to identify small molecule antagonists of the estrogen receptor alpha (ER-alpha) signaling pathway using the BG1 cell line (AID 743080; calls by dose curve;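 also: BG1 cells stimulated with 17beta-estradiol alongside compound; series mostly up to about 70 µM; nearly all actives have a fitted effect of over 25% in size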)
# Procedure, shortened: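 Readout is ONE-Glo luminescence, taken 30 min at room temperature after reagent addition, preceded by a CellTiter-Fluor viability read; BG1-Luc-4E2 cells had received compound and 17beta-estradiol for 21.5 h at 37 C.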
# [9] = qHTS assay to identify small molecule antagonists of the estrogen receptor alpha (ER-alpha) signaling pathway using the BG1 cell line - cell viability counter screen (AID 743081);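 also: compound given together with 17beta-estradiol as the ER stimulus; series mostly up to about 70 µM; nearly all actives have a fitted effect of over 45% in size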
# Aromatase (Homo sapiens) = Aromatase (Homo sapiens) (UniProt P11511); assay: qHTS assay to identify aromatase inhibitors (AID 743083); also: series mostly up to about 70 µM; nearly all actives have a fitted effect of over 55% in size
# Aromatase (Homo sapiens), sequence (P11511 whole entry, looked up): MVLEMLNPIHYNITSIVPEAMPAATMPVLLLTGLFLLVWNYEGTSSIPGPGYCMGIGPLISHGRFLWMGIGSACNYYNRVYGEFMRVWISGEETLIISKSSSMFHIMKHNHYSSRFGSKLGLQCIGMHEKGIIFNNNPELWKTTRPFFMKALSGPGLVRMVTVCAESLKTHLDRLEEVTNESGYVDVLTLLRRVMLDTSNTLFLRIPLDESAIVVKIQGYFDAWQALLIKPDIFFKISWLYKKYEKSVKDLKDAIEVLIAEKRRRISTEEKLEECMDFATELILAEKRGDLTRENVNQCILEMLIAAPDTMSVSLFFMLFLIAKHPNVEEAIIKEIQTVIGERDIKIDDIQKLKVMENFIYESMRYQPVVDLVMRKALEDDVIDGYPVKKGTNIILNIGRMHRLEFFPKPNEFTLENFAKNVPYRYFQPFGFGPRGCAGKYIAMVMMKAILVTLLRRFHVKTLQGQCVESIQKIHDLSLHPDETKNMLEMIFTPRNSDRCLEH
# [10] = qHTS assay to identify aromatase inhibitors - cell viability counter screen (AID 743084);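 also: cells stimulated with testosterone during compound exposure; nearly all actives have a fitted effect of over 55% in size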; also: potency is read from the fitted curve at half-maximal effect
# [11] = molecular target: Aryl hydrocarbon receptor (Homo sapiens) (UniProt P35869); assay: qHTS assay to identify small molecule that activate the aryl hydrocarbon receptor (AhR) signaling pathway (AID 743085); also: nearly all actives have a fitted effect of over 15% in size; also: potency is read from the fitted curve at half-maximal effect;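 as to activation: HG2L7.5c1 human HepG2 liver cells with stably integrated DRE-driven firefly reporter; series mostly up to about 70 µM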
# Aryl hydrocarbon receptor (Homo sapiens), sequence (P35869 whole entry, looked up): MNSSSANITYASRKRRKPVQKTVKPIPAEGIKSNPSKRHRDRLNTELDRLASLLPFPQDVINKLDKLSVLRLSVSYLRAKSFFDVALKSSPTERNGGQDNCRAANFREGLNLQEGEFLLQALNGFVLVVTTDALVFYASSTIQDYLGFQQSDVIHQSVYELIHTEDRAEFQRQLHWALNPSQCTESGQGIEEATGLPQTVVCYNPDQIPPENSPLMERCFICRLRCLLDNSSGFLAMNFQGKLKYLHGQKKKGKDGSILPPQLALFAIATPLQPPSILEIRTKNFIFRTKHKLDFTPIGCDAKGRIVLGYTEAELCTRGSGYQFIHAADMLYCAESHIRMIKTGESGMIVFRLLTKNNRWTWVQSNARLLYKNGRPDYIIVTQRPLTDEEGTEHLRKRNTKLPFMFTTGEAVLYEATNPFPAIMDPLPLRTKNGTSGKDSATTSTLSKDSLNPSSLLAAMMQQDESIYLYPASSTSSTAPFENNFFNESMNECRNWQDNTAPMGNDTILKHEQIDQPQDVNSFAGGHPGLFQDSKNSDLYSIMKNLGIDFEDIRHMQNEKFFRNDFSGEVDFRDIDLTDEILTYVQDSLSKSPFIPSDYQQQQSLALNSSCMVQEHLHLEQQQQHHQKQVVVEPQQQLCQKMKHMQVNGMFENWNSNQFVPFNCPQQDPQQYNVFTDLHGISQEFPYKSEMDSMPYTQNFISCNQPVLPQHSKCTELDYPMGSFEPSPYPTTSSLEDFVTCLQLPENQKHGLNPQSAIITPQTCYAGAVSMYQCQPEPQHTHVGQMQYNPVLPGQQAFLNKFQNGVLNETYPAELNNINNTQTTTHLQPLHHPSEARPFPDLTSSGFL
# Procedure, shortened: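 Reporter assay in engineered HepG2 line HG2L7.5c1, whose plasmid carries twenty dioxin responsive elements upstream of firefly luciferase. Treatment lasted 24 h at 37C; ONE-Glo luminescence gauged induction.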
# [12] = qHTS assay to identify small molecule that activate the aryl hydrocarbon receptor (AhR) signaling pathway - cell viability counter screen (AID 743086);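 also: HepG2 liver cells carrying the AhR DRE luciferase reporter; series mostly up to about 70 µM; nearly all actives have a fitted effect of over 45% in size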
# Procedure, shortened: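 HepG2-AhR-luc (HG2L7.5c1) cells, 4000/well, were preincubated 5 h at 37C, exposed to compound in qHTS format for 24 hr at 37C, then given CellTiter-Fluor for 30 min; viability was read as fluorescence in the reporter wells.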
# [13] = molecular target: Peroxisome proliferator-activated receptor gamma (Homo sapiens) (UniProt P37231); assay: qHTS assay to identify small molecule agonists of the peroxisome proliferator-activated receptor gamma (PPARg) signaling pathway (AID 743094; active = well fitted activation curve with a large enough effect in the signal ratio in the repeat runs, not every such curve was filed as active; the % refers to the signal ratio)
# Peroxisome proliferator-activated receptor gamma (Homo sapiens), sequence (P37231 whole entry, looked up): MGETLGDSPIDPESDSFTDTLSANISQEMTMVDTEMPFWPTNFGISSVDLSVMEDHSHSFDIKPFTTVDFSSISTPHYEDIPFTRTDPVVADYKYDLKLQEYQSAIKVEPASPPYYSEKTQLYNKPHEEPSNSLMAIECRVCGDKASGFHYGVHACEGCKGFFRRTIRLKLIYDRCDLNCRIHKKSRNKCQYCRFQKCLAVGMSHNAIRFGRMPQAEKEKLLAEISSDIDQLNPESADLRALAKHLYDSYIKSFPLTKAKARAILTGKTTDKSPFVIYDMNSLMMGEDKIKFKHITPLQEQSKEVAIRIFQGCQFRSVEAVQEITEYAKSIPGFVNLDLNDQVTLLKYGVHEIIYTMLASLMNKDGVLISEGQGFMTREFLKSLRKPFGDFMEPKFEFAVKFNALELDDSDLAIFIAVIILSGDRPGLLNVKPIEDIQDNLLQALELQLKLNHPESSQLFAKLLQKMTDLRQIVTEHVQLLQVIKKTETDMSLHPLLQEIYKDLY
# Procedure, shortened: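 Cells from the PPARg UAS-bla HEK293H line are plated and incubated 5 h at 37C. Compounds in DMSO are pinned in and left 17 h at 37C. LiveBLAzer B/G substrate is then added for 1 h at room temperature before fluorescence is measured.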
# [14] = molecular target: Peroxisome proliferator-activated receptor gamma (Homo sapiens) (UniProt P37231); assay: qHTS assay to identify small molecule antagonists of the peroxisome proliferator-activated receptor gamma (PPARg) signaling pathway (AID 743191; calls by dose curve; also: series mostly up to about 63 µM; nearly all actives have a fitted effect of over 30% in size)
# Procedure, shortened: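 GeneBLAzer PPARg UAS-bla HEK293H cells carrying a UAS-driven beta-lactamase reporter were plated at 3000 cells/well, preincubated 5 h at 37C, then given compound for 17 h at 37C; LiveBLAzer B/G FRET substrate was read after 1 h at room temperature.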
# [15] = qHTS assay to identify small molecule antagonists of the peroxisome proliferator-activated receptor gamma (PPARg) signaling pathway - cell viability counter screen (AID 743194); also: nearly all actives have a fitted effect of over 55% in size
# Procedure, shortened: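 PPARg-UAS-bla HEK293H cells were plated, rested 5 h at 37 C, then treated with compounds plus rosiglitazone (50 nM final) for 17 h at 37 C; viability was then read by CellTiter-Glo luminescence after 30 min at room temperature.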
# [16] = qHTS assay for small molecule agonists of the antioxidant response element (ARE) signaling pathway (AID 743202; active = well fitted activation curve with a large enough effect in the signal ratio in the repeat runs, not every such curve was filed as active; the % refers to the signal ratio; also: potency is read from the fitted curve at half-maximal effect)
# Procedure, shortened: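 Steps: seed ARE-bla HepG2 cells (2,000/well); incubate 5 h at 37 C; add compounds by pin tool; incubate 16 h at 37 C; add FRET substrate; read fluorescence after 2 h at RT.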
# [17] = qHTS assay for small molecule agonists of the antioxidant response element (ARE) signaling pathway - cell viability counter screen (AID 743203; calls by dose curve; also: nearly all actives have a fitted effect of over 55% in size)
# Procedure, shortened: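 Cytotoxicity was tested in parallel with the ARE reporter screen. ARE-bla HepG2 cells were exposed to compounds for 16 hrs, and viability was taken from CellTiter-Glo luminescence.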
# [18] = qHTS assay for small molecule activators of the heat shock response signaling pathway - cell viability counter screen (AID 743209); also: nearly all actives have a fitted effect of over 50% in size
# Procedure, shortened: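 Cytotoxicity counter screen run in parallel with the HSE beta-lactamase reporter, using the same wells. HeLa HSE-bla cells received compound for 5 h at 37 C; ATP-based CellTiter-Glo luminescence was measured after 30 min at room temperature.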
# [19] = qHTS assay for small molecule activators of the heat shock response signaling pathway (AID 743210; active = well fitted activation curve with a large enough effect in the signal ratio in the repeat runs, with a control signal flat, not every such curve was filed as active; the % refers to the signal ratio;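 also: HeLa cells with beta-lactamase reporter driven by heat shock elements; series mostly up to about 63 µM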)
# Procedure, shortened: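 Activation of heat shock element-controlled beta-lactamase expression is measured in HeLa cells by LiveBLAzer FRET fluorescence, with compound exposure lasting 5 h at 37 C and substrate loading 2.5 h at room temperature.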
SMILES,Potency [1],Potency [2],Potency [3],Potency [4],outcome [5],outcome [6],Potency [7],outcome [8],outcome [9],Potency (Aromatase (Homo sapiens)),Potency [10],Potency [11],outcome [12],outcome [13],Potency [14],outcome [15],Potency [16],Potency [17],Potency [18],Potency [19]
C=CCN=C=S,inactive,inactive,inactive,inactive,inactive,inactive,inactive,inactive,inactive,inactive,inactive,inactive,inactive,inactive,inactive,inactive,inactive,inactive,inactive,inactive
CCCOC(=O)c1ccccc1C(=O)OCCC,inactive,inactive,inactive,inactive,inactive,inactive,inactive,inactive,inactive,inactive,inactive,inactive,inactive,inactive,inactive,inactive,inactive,inactive,inactive,inactive
FC(F)(F)c1ccc(Cl)cc1,inactive,inactive,inactive,inactive,inactive,inactive,inactive,inactive,inactive,inactive,inactive,inactive,inactive,inactive,inactive,inactive,inactive,inactive,inactive,inactive
CNC(=O)Oc1cccc2ccccc12,inactive,inactive,inactive,inactive,inactive,inactive,inactive,inactive,inactive,inactive,inactive,5.31 µM (active) and 54 µM (active) and 27.3 µM (active),inactive,–,–,inactive,–,inactive,inactive,inactive
O=C(O)C(Br)Br,inactive,inactive,inactive,inactive,inactive,inactive,inactive,inactive,inactive,inactive,inactive,–,inactive,inactive,inactive,inactive,86.3 nM (active),inactive,inactive,inactive
CN(C)C(=O)Nc1cccc(C(F)(F)F)c1,inactive,inactive,inactive,–,inactive,–,–,–,inactive,inactive,inactive,inactive,inactive,inactive,inactive,inactive,inactive,inactive,inactive,inactive
Cl[C@H]1OCCO[C@@H]1Cl,inactive,inactive,inactive,–,inactive,–,–,–,inactive,inactive,inactive,inactive,inactive,inactive,inactive,inactive,inactive,inactive,inactive,inactive
Cc1cccc(C)c1NC(=O)CN1CCCC1=O,inactive,inactive,inactive,inactive,inactive,inactive,inactive,inactive,inactive,inactive,inactive,inactive,inactive,inactive,inactive,inactive,inactive,inactive,inactive,–
CCNc1nc(Cl)nc(NC(C)C)n1,inactive,inactive,inactive,inactive,inactive,inactive,inactive,inactive,inactive,inactive,inactive,inactive,inactive,inactive,inactive,inactive,inactive,inactive,inactive,inactive
CN(C)NC(=O)CCC(=O)O,inactive,inactive,inactive,–,inactive,–,–,–,inactive,inactive,inactive,inactive,inactive,inactive,inactive,inactive,inactive,inactive,inactive,inactive
Cc1ccc(O)c(C)c1,inactive,inactive,inactive,inactive,inactive,inactive,inactive,inactive,inactive,inactive,inactive,inactive,inactive,inactive,inactive,inactive,–,inactive,inactive,inactive
C=CC#N,inactive,inactive,inactive,inactive,inactive,inactive,inactive,inactive,inactive,inactive,inactive,inactive,inactive,inactive,inactive,inactive,inactive,inactive,inactive,inactive
C=CC(=O)OCCCCCC(C)C,inactive,inactive,inactive,inactive,inactive,inactive,80.9 µM (active) and inactive,inactive,inactive,inactive,inactive,inactive,inactive,inactive,–,inactive,inactive,inactive,inactive,inactive
OC[C@@H](O)[C@H]1O[C@@H]2O[C@H](C(Cl)(Cl)Cl)O[C@@H]2[C@H]1O,inactive,inactive,inactive,inactive,inactive,inactive,inactive,inactive,inactive,inactive,inactive,inactive,inactive,inactive,inactive,inactive,inactive,inactive,inactive,inactive
CC(C)CCCCCCOC(=O)c1ccccc1C(=O)OCCCCCCC(C)C,inactive,inactive,inactive,inactive,inactive,inactive,inactive,inactive,inactive,inactive,inactive,inactive,inactive,–,–,inactive,inactive,inactive,inactive,inactive
Cl/C=C/Cl,inactive,inactive,inactive,inactive,inactive,inactive,inactive,inactive,inactive,inactive,inactive,inactive,inactive,–,–,inactive,inactive,inactive,inactive,inactive
CNC(=O)O/N=C/C(C)(C)S(C)(=O)=O,inactive,inactive,inactive,inactive,inactive,inactive,inactive,inactive,inactive,inactive,inactive,inactive,inactive,inactive,inactive,inactive,inactive,inactive,inactive,inactive
Nc1cccc(Cl)c1,inactive,inactive,inactive,inactive,inactive,inactive,inactive,inactive,inactive,inactive,inactive,–,inactive,inactive,inactive,inactive,inactive,inactive,inactive,–
Cc1ccc(N)cc1,inactive,inactive,inactive and 77 µM (active),–,inactive,–,–,–,inactive,inactive,inactive,24.5 µM (active) and inactive and 61.1 µM (active),inactive,inactive,inactive,inactive,inactive,inactive,inactive,inactive
O=P1(NCCCl)OCCCN1CCCl (centres undefined),inactive,inactive,inactive,–,inactive,–,–,–,inactive,inactive,inactive,inactive,inactive,inactive,inactive,inactive,inactive,inactive,inactive,inactive
CNC(=O)O/N=C(\SC)C(=O)N(C)C,inactive,inactive,inactive,inactive,inactive,inactive,66.7 µM (active),inactive,inactive,inactive,inactive,inactive,inactive,inactive,inactive,inactive,inactive,inactive,inactive,inactive
CCCCC(CC)C(=O)Cl (centres undefined),inactive,inactive,inactive,inactive,inactive,inactive,inactive,inactive,inactive,inactive,inactive,inactive,inactive,inactive,inactive,inactive,inactive,inactive,inactive,inactive
CNC(=O)O/N=C/C(C)(C)SC,inactive,inactive,inactive,inactive,inactive,inactive,inactive,inactive,inactive,inactive,inactive,inactive,inactive,inactive,inactive,inactive,inactive,inactive,inactive,–
Cc1ccc(N=C=O)cc1N=C=O,inactive,inactive,inactive,–,inactive,–,–,–,inactive,inactive,inactive,25 µM (active) and 1.08 µM (active),inactive,inactive,inactive,inactive,inactive,inactive,inactive,–
CN(C)C(=O)Cl,inactive,inactive,inactive,inactive,inactive,inactive,inactive,inactive,inactive,inactive,inactive,inactive,inactive,inactive,inactive,inactive,inactive,inactive,inactive,inactive
O=C(O)CCCc1ccc(N(CCCl)CCCl)cc1,61.1 µM (active),30.8 µM (active) and 27.3 µM (active),inactive,inactive,inactive,inactive,inactive,inactive,inactive,inactive,inactive and 30.6 µM (active),inactive,inactive,inactive,inactive,inactive,inactive,inactive,inactive,inactive
COP(=S)(OC)Oc1ccc(SC)c(C)c1,inactive,inactive,inactive,inactive,inactive,inactive,48 µM (active),inactive,inactive,inactive,inactive,26.6 µM (active) and 30.3 µM (active) and 24.3 µM (active),inactive,inactive,inactive,inactive,inactive,inactive,inactive,inactive
CNCC(O)c1ccc(O)cc1 (centres undefined),inactive,inactive,inactive,inactive,inactive,inactive,inactive,inactive,inactive,inactive,inactive,inactive,inactive,inactive,inactive,inactive,–,inactive,inactive,inactive
CNC(=O)O/N=C/C(C)(C)S(C)=O (centres undefined),inactive,inactive,inactive,inactive,inactive,inactive,inactive,inactive,inactive,inactive,inactive,–,inactive,inactive,inactive,inactive,inactive,inactive,inactive,inactive
O=[N+]([O-])c1cc([As](=O)(O)O)ccc1O,inactive,inactive,inactive,inactive,inactive,inactive,inactive,inactive,inactive,inactive,inactive,inactive,inactive,inactive,inactive,inactive,inactive,inactive,inactive,inactive
